PubChem BioAssay (NCI)
This is part of a sample that, as a whole, favours compounds with a hit. Of some 83,000 tested, about 20% had one in any assay.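 Assay: single dose, 48 h. Readout: percent growth (0 = no net growth; negative = cell death). Active: <10.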 Unmarked numbers belong to inactive results. Calls of active or inactive are those of the source.

Legend:
Experiment in all cases: NCI-60 one-dose screen, 48 h (100 = growth as untreated, 0 = no growth, -100 = all killed)
Conditions in all cases: 10 µM unless noted
[1] = system: DU-145 prostate
[2] = system: K-562 leukemia
[3] = system: MALME-3M melanoma
[4] = system: MDA-MB-231 breast
[5] = system: RXF 393 renal
[6] = system: SF-268 CNS
[7] = system: SF-295 CNS
[8] = system: SF-539 CNS
[9] = system: UACC-257 melanoma
[10] = system: M14 melanoma
[11] = system: HCT-15 colon
[12] = system: HT29 colon
[13] = system: SNB-75 CNS
[14] = system: SNB-19 CNS
[15] = system: U251 CNS
[16] = system: PC-3 prostate
[17] = system: SK-MEL-5 melanoma
[18] = system: UACC-62 melanoma
[19] = system: LOX IMVI melanoma
[20] = system: SK-MEL-28 melanoma

| SMILES | growth [1] | growth [2] | growth [3] | growth [4] | growth [5] | growth [6] | growth [7] | growth [8] | growth [9] | growth [10] | growth [11] | growth [12] | growth [13] | growth [14] | growth [15] | growth [16] | growth [17] | growth [18] | growth [19] | growth [20] |
| --- | --- | --- | --- | --- | --- | --- | --- | --- | --- | --- | --- | --- | --- | --- | --- | --- | --- | --- | --- | --- |
| Cc1ccc2c(n1)C[C@H](C(C)(C)O)CC[C@H]2C | 107% | 101% | 94.4% | 97.1% | 114% | 101% | 93.4% | 100% | 104% | 104% | 99.4% | 107% | 91.8% | 91.8% | 94.4% | 104% | 98.9% | 94.4% | 101% | 106% |
| C=C(C)[C@@H]1CCC[C@]2(C(=O)OC)CC[C@]3(C)[C@@H](CC[C@@H]4[C@@]5(C)CCCNC(C)(C)[C@@H]5CC[C@]43C)[C@@H]12 | 105% | 55.4% | 79.6% | 85.5% | 90.9% | 93.4% | 104% | 98.7% | 98.9% | 97% | 93.1% | 56.5% | 91.7% | 88.3% | 94.1% | 74.1% | 90% | 87.8% | 97.8% | 94.3% |
| COc1cccc(CNc2nnc(C)c(C)n2)c1O | 108% | 102% | 108% | 96.3% | 123% | 100% | 97% | 99.7% | 95% | 101% | 98.9% | 105% | 100% | 93.4% | 99.1% | 87.2% | 91.6% | 97.1% | 98.8% | 109% |
| CCN1C(=O)N(CC)C2C1NC(=S)N2/N=C/C=C/c1ccccc1 (stereo not given) | 7.35% (active) | 10.9% | 53.7% | 18.5% | 18.8% | 20.8% | 3.58% (active) | -13.8% (active) | 55.1% | 5.45% (active) | 12.4% | 3.6% (active) | 42.2% | 19.5% | 15.5% | 20.6% | -30% (active) | 23% | 14.3% | 61% |
| CCOc1cc(\C=N/N=C(N)/C(N)=N\N=C/c2ccc(O)c(OCC)c2)ccc1O | 111% | 83% | 123% | 94.7% | 95.9% | 98.1% | 106% | 112% | 108% | 113% | 101% | -46.5% (active) | 116% | 109% | 95.8% | 82.4% | 94.2% | 95.3% | 103% | 103% |
| Oc1ccc(C2OCCO2)c2cccnc12 | 56.7% | 17.3% | 49% | 46.6% | 77% | 31.1% | 86.9% | 36% | 79.2% | 25.8% | 32% | 78.3% | 80.6% | 64.4% | 27.4% | 32% | 48.4% | 51.4% | 38.4% | 63.4% |
| CCOC(=O)c1c(N)sc2cc(O)ccc12 | 89.2% | 89.9% | 118% | 106% | 115% | 105% | 96.3% | 106% | 115% | 108% | 97.1% | 104% | 86.7% | 106% | 98.9% | 103% | 104% | 92.3% | 96.5% | 92.7% |
| CC1(C)CCC[C@]23C(=O)O[C@](O)(C(=O)C4=C[C@@](C)(/C=C/CCCc5ccc6ccc7cccc8ccc5c6c78)CC[C@@]42O)[C@@H]13 | -85.7% (active) | 5.77% (active) | -93.6% (active) | -69.9% (active) | -86.2% (active) | -45.3% (active) | -76.7% (active) | -96.6% (active) | -68.7% (active) | -62% (active) | -69.3% (active) | -69.5% (active) | -78.8% (active) | -95.5% (active) | -85.5% (active) | -48.8% (active) | -96.3% (active) | -75.5% (active) | -85.5% (active) | -86.6% (active) |
